Hit rate of the full screen: of about 48,000 compounds, about 450 (0.94%) were called active. About 19% were inconclusive and are not listed. This is one part of a sample in which actives are shown more often than they occur. Calls follow the shape of the dose curve; as a rule, active = well fitted inhibition curve with a large enough effect; inconclusive = small, poorly fitted or top-dose-only effect; inactive = no such curve, though single readings can be large or run the other way.
Assay: Primary qHTS for Identification of Small Molecule Inhibitors of Huntingtin Promoter Activity; also: nearly all actives have a fitted effect of over 50% in size
Settings: HEK293 HTT promoter firefly luciferase reporter (activity 0% = vehicle and -100% = no light), 24 h; series mostly up to 57.5 µM; activity change, negative = inhibition: at the top concentration
Excerpt: Assay Provider: Russell L. Margolis M.D.
Department Neurology, Johns Hopkins University School of Medicine, Baltimore, MD
Huntington's Disease (HD) is a neurodegenerative disorder caused by a CAG repeat expansion in exon 1 of huntingtin (HTT). While there are currently no disease-modifying treatments for HD, recent efforts have focused on development of nucleotide-based therapeutics to lower HTT expression. As an alternative to siRNA or oligonucleotide methods, we hypothesized that suppression of HTT expression might be accomplished by small molecules that either (1) directly decrease HTT expression by suppressing HTT promoter activity or (2) indirectly decrease HTT expression by increasing the promoter activity of HTT-AS, the gene antisense to HTT that appears to inhibit expression of HTT.
We developed and employed a high throughput screen for modifiers of HTT and HTT-AS promoter activity using luminescent reporter HEK293 cells; of the 52,041 compounds tested, we identified 898 replicable hits. We used a rigorous stepwise approach to assess compound toxicity and the capacity of the compounds to specifically lower huntingtin protein in 5 different cell lines, including HEK293 cells, HD lymphoblastoid cells, mouse primary neurons, HD iPSCs differentiated into cortical-like neurons, and HD hESCs. We found no compounds which were able to lower huntingtin without lowering cell viability in all assays, though the potential efficacy of a few compounds at non-toxic doses could not be excluded.
SEQUENCE No. (1, 2, 3, etc.); […] (e.g., Cells, Incubation, Reagent, etc.); VALUE and DESCRIPTION.
1; Reagent; 4 uL; 2,500 Hek293 luciferase reporter cells per wells
3; Compound; 23 nL; Control inhibitor / compound library
5; Reagent; 2.5 uL; Firefly Luc reagent; Dual-Glo Luciferase Reporter Assay System (Promega)
6; Time; 10 min; room temperature incubation
7; Detection; Luminescence; FLuc
NOTES (numbers refer to sequence above)
1; High-throughput screening, measuring luminescence from a Hek293 luciferase reporter, was performed in 1,536 well white-walled tissue-culture treated plates. 2,500 cells were plated in 4 µL of Opti-MEM per well using a Multidrop Combi Reagent Dispenser (ThermoFisher).
2; Assay plates were cultured for 24 hours.
3; Control inhibitor (PTC124; final concentration of 50 uM) and compound library (at final concentrations of 460 nM - 57.5 uM) were added to the assay plate using the Kalypsis Pintool Robotic System equipped with 1536 pinheads.
4; Cells were then incubated for 24 hours at 37 degrees C prior to luminescence measurements.
5; In all cases, luminescence was measured using the Dual-Glo Luciferase Reporter Assay System (Promega) following the manufacturer's instructions.
6; Room temperature incubation.
7; Luminescence signal was obtained using the PerkinElmer ViewLux plate reader. Results were normalized to vehicle control (0% activity) and zero RLU (-100% activity).
Potency is read from the fitted curve at half-maximal effect.

Activity change, negative = inhibition, inactive:
CCc1cccc(NC(=O)CN(C)S(=O)(=O)c2ccc3[nH]c4c(c3c2)CCCC4)c1 -24.5%
COC(=O)CSc1ccc2nnc(CCNS(=O)(=O)c3ccc(C)cc3)n2n1 -0.0981%
COc1ccc(CCNS(=O)(=O)c2cc(-c3cc(C)no3)ccc2C)cc1OC -17.2%
COC(=O)c1scc(-c2ccc(C)cc2)c1S(=O)(=O)Nc1cc(Cl)c(OC)cc1OC -15.9%
O=C(c1cccc(Cl)c1)N1CCN(CCc2ccncc2)CC1 -11.7%
CCCCN(CC)CCCNC(=O)c1nn(C)c2c1CS(=O)(=O)c1ccccc1-2 -0.275%
CCC(=O)Nc1c(C(=O)N2CCN(c3ccc(F)cc3)CC2)oc2ccccc12 -33.6%
CCOc1cccc2sc(N3CCN(C(=O)C4CC4)CC3)nc12 -10.1%
CCc1ccccc1NC(=O)c1ccc2nc(CCc3ccccc3)oc2c1 0%
CC(=O)c1ccc(NC(=O)C2CCN(S(=O)(=O)c3c(C)noc3/C=C/c3ccc(C)cc3)CC2)cc1 -21%
CCN(CC)CCNC(=O)CN1N=C(c2ccc(OC)cc2)CCC1=O -8.91%
COC(=O)c1ccc(OC)c(Cn2c(=O)n(Cc3ccccc3)c(=O)c3c2c2cc(OC)ccc2n3C)c1 -9.45%
Cc1ccc2c(=O)c(C(=O)c3ccc(Cl)cc3)cn(CC(=O)NC3CCCCC3)c2n1 12.6%
CCC1CN(S(=O)(=O)c2cc(-c3cc(C)no3)ccc2C)c2cc(C)ccc2O1 (stereo not drawn) -13.3%
CCC(Sc1nnc(-c2ccc(OC)cc2)c(-c2ccc(OC)cc2)n1)C(=O)NC1CCCCC1 (stereo not drawn) 5.07%
CCCCNc1ccc(-c2nc(-c3ccncc3)no2)cc1[N+](=O)[O-] 0.996%
CCOC(=O)c1ccc(NC(=O)Cn2c(=O)cc(C)c3c(C)nn(-c4cccc(F)c4)c32)cc1 -8.8%
CCOc1ccc2oc(=O)cc(CN3CCN(C(=O)c4ccc(F)cc4)CC3)c2c1 -21.1%
CCS(=O)(=O)N1CCc2cc(C(=O)NCc3ccc(C)cc3)ccc21 -14.9%
COc1ccc(OC)c(-n2nnc3c(sc4nc(C)c(Br)c(C)c43)c2=O)c1 -16%
COc1ccc2c(c1)c(=O)c(S(=O)(=O)c1ccc(F)cc1)cn2CC(=O)Nc1ccc(C)cc1C -9.64%
CCN(CC)c1ccc(NC(=O)CN2CCN(CC(=O)Nc3ccc(Cl)cc3)CC2)cc1 -28.4%
COc1ccc(S(=O)(=O)NCc2cccn2Cc2cccc(C)c2)cc1 0%
COc1cc(NS(=O)(=O)c2cccs2)cc(OC)c1 -9.91%
Cc1ccc(Oc2c(C(F)(F)F)oc3c(CN4CCCCC4)c(O)ccc3c2=O)cc1 -41.6%
CCOc1ccc(OCC)c(Nc2nc3ccccc3n3nnnc23)c1 -15.9%
COc1ccc(OC)c(NC(=O)CSc2nc3ccccc3nc2N2CCCCC2)c1 -30%
Cc1cccc(C)c1NC(=O)c1ccc(N)cc1 2.97%
CCOc1ccc(NC(=O)C(CC(C)C)N2Cc3ccccc3C2=O)cc1 (stereo not drawn) -25.6%
CCNC(=O)CC1C(=O)N(c2ccc(F)cc2)C(=O)N1Cc1ccc(C)cc1 (stereo not drawn) -7.1%
COc1ccc(Cl)cc1N(C)C(=O)c1cc2c(=O)oc3ccc(C)cc3c2s1 -0.88%
CCc1nn(CCCC(=O)NC(C)c2ccccc2)c(=O)c2cc3occc3n12 (stereo not drawn) -11%
CCCNC(=O)c1ccc2c(c1)ncn2-c1ccc(C)cc1C -9.41%
COc1ccc(Nc2ncc(C(=O)Nc3cc(C)ccc3OC)c3ccccc23)cc1 -18.3%
COc1ccc(C(=O)NCC(c2ccc(N(C)C)cc2)N2CCc3ccccc32)c(OC)c1 (stereo not drawn) -17.2%
Cc1cccc(N2CCN(C(=O)COCc3cc(-c4ccc5c(c4)OCO5)on3)CC2)c1C -5.06%
COc1ccc(N2CCN(C(=O)c3cn(C)c4ccc(S(=O)(=O)N5CCOCC5)cc4c3=O)CC2)cc1 -18.7% [at 11.5 µM]
CCOc1ccc(NC(=O)C2CCN(S(=O)(=O)c3cc(-c4noc(C)n4)ccc3C)CC2)cc1 -10.5%
Cc1ccc(Cl)cc1N(C)C(=O)Cn1nc(Cc2cccnc2)c2ccccc2c1=O -22%
O=C1NC(=O)C(=Cc2cccc(C(F)(F)F)c2)S1 -7.73%
CC(=O)Nc1ccc(S(=O)(=O)N2CCN(c3ccccc3)CC2)cc1 -26.9%
Cc1ccc(Cl)cc1N1CCN(C(=O)CN2C(=O)COc3ccc(S(=O)(=O)N4CCOCC4)cc32)CC1 -16.6%
CCN(CCCNC(=O)Cn1ncc2c([nH]c3ccccc32)c1=O)c1cccc(C)c1 1.31%
CCCn1c(NCc2ccc(N(CC)CC)cc2)nc2ccccc21 -20.8%
CCOc1cc(-c2nnc(SCC(=O)NC3CCCCC3)nc2-c2ccc(OC)c(OCC)c2)ccc1OC -8.07%

Potency, active:
CCOc1ccc(C(NC(=O)c2cc(OC)c(OC)c(OC)c2)c2cc(Cl)c3cccnc3c2O)cc1 (stereo not drawn) 3.55 µM
CC(C)c1ccc(NC(=O)C2CCN(c3nc(-c4ccc(C(C)C)cc4)no3)CC2)cc1 0.0891 µM
COc1cccc(Cn2c(SCc3ccc(C(=O)N4CCCCC4)cc3)nc3ccncc32)c1 12.6 µM
